Measured values as given in ChEMBL document CHEMBL1157539, “Thousands of chemical starting points for antimalarial lead identification” (Nature, 2010).
Values joined by “and” are separate entries in the source; they are usually repeats but may differ in a detail not shown here. Identical values can stand only once.

Assays:
Format in all cases: functional
Plasmodium falciparum [1] = assay: GSK_TCMDC: Inhibition of Plasmodium falciparum 3D7 in whole red blood cells, using parasite LDH activity as an index of growth. Test compounds present at 2uM
Plasmodium falciparum [2] = assay: GSK_TCMDC: Inhibition of Plasmodium falciparum Dd2 in whole red blood cells, using parasite LDH activity as an index of growth. Test compounds present at 2uM
HepG2 = assay: GSK_TCMDC: Percent inhibition of human HepG2 cell line. Test compounds present at 10uM.

| SMILES | Inhibition (Plasmodium falciparum [1]) | Inhibition (Plasmodium falciparum [2]) | Inhibition (HepG2) |
| --- | --- | --- | --- |
| CC(=O)C1(c2ccccc2)CCN(CCC2(c3ccc(Cl)c(Cl)c3)CN(C(=O)Nc3cccc(C(F)(F)F)c3)CCO2)CC1 (stereo unspecified) | 95% | 66% | 24% |
| COC(=O)c1ccc(CC(C)NCC(O)c2cccc3ccccc23)cc1 (stereo unspecified) | 96% | 82% | 3% |
| Br.COC(=O)C(C)(C)c1ccc(CC(C)NCC(O)c2cccc(C(F)(F)F)c2)cc1 (stereo unspecified) | 99% | 98% | 6% |
| Oc1ccc2[nH]cc(C3=CCN(Cc4ccccc4)CC3)c2c1 | 94% | 67% | 1% |
| COC(=O)c1ccc(CC(C)NCC(O)c2ccc(F)c(Cl)c2)cc1.Cl (stereo unspecified) | 98% | 78% | 0% |
| CC(Cc1ccc(OCCCCOc2ccccc2)cc1)NCCCn1ccnc1 (stereo unspecified) | 100% | 100% | 100% |
| CC[C@H]1CN2CC[C@H]1C[C@H]2[C@H](O)c1cc(Cl)nc2ccc(OC)cc12 | 100% | 92% | 0% |
| O=C(Nc1ccccc1C(F)(F)F)NC1CCC(CN2CCC(c3c[nH]c4ccccc34)CC2)CC1 (stereo unspecified) | 96% and 86% |  | 46% and 34% |
| CN(C(=O)OCc1ccccc1)C1CCC(CCN2CCC3(CC2)C(=O)NCN3c2cccc(C(F)(F)F)c2)(c2ccccc2)CC1 (stereo unspecified) | 80% | 72% | 19% |
| O=C(CCc1ccc(Cl)cc1Cl)NC1CCC(CN2CCC(c3c[nH]c4ccccc34)CC2)CC1 (stereo unspecified) | 100% and 97% |  | 44% and 33% |
| O=C(/C=C/c1ccc(Cl)c(Cl)c1)NCCC1CCC(N2CCC(c3c[nH]c4ccccc34)CC2)CC1 (stereo unspecified) | 100% | 99% | 91% |
| C=CCOc1ccccc1CNCC(O)c1cccc(C(F)(F)F)c1 (stereo unspecified) | 99% | 98% | 10% |
| O=c1c2ccccc2nc(/C=C/c2ccc([N+](=O)[O-])cc2)n1-c1ccccn1 | 98% | 96% | 5% |
| CCCC(=O)c1c(O)c2ccccc2oc1=O | 93% | 1% | 11% |
| OC(CNC1CCCCC1)c1ccc(Cl)c(Cl)c1 (stereo unspecified) | 99% | 96% | 17% |
| Cc1ccc(/C=C/C(=O)NC2CCC(CN3CCC(c4c[nH]c5ccccc45)CC3)CC2)cc1 (stereo unspecified) | 100% | 66% and 69% | 32% and 41% |
